Data taken from PubChem BioAssay (NCATS).
Unmarked numbers belong to inactive results. Records with an inconclusive call do not appear. The source made the active and inactive calls. Unless noted, calls come from the whole dose curve; as a rule, active = well fitted curve in either direction with a large enough effect (not every such curve was filed as active); inconclusive = small, poorly fitted or top-dose-only effect, or another doubt; inactive = flat fitted curve, though single readings scatter.

What was measured:
[1] = biological target: Lysosomal acid glucosylceramidase (Homo sapiens) (UniProt P04062); test: Glucocerebrosidase-p2 (AID 348; in the data active = potency below about 10 µM; note: potency is the fitted concentration of half-maximal effect); details: purified GBA, blue fluorogenic substrate, 40 min
Lysosomal acid glucosylceramidase (Homo sapiens), sequence (P04062 whole entry, looked up): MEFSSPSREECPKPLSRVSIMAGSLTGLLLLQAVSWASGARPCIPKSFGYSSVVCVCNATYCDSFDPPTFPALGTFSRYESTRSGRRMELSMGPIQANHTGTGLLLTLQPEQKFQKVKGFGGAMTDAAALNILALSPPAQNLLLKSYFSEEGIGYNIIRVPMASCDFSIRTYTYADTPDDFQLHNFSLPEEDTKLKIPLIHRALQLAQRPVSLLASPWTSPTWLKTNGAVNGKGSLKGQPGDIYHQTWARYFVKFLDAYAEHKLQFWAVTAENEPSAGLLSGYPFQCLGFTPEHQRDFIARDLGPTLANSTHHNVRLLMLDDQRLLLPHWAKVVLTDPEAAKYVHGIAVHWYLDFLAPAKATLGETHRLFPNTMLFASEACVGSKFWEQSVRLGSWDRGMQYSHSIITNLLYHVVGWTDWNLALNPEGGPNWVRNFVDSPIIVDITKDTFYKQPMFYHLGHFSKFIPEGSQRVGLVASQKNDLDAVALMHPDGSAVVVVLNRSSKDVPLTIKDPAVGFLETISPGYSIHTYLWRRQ
Method in brief: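 Normal human glucocerebrosidase (0.2 nM) with blue fluorogenic substrate (80 uM final) in citrate/phosphate pH 5.9 with 10mM sodium taurocholate, 0.01% tween-20; 40 min RT, NaOH/glycine stop; fluorescence Ex 365/Em 440; AC50 from a titration from 0.6 nM upwards.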

[2] = AP1 Signaling Pathway (AID 357); details: ME-180 AP-1-bla reporter, EGF-induced, beta-lactamase ratio, 5 h; at 7.69 µM (top of the series) unless noted;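 note: ME-180 reporter cells stimulated with EGF at its EC50 level; % is set by controls: 0 for no effect and ±100 for the full control effect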
Method in brief: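 Beta-lactamase reporter under AP-1 response element, ME-180 background. Stimulus: EC50 EGF. Compound exposure 5 h, 37 °C. Detection: CCF4, 2.5 h RT, 460/530 nm. Values: AC50 from titration.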

[3] = biological target: Cytochrome P450 1A2 (Homo sapiens) (UniProt P05177); test: p450-cyp1a2 (AID 410; calls by dose curve; note: potency is the fitted concentration of half-maximal effect;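 for activity change, negative = inhibition: -100% = full effect of reference inhibitor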); details: recombinant CYP1A2, luciferin-ME demethylation, luminescence; series mostly up to 11.4 µM
Cytochrome P450 1A2 (Homo sapiens), sequence (P05177 whole entry, looked up): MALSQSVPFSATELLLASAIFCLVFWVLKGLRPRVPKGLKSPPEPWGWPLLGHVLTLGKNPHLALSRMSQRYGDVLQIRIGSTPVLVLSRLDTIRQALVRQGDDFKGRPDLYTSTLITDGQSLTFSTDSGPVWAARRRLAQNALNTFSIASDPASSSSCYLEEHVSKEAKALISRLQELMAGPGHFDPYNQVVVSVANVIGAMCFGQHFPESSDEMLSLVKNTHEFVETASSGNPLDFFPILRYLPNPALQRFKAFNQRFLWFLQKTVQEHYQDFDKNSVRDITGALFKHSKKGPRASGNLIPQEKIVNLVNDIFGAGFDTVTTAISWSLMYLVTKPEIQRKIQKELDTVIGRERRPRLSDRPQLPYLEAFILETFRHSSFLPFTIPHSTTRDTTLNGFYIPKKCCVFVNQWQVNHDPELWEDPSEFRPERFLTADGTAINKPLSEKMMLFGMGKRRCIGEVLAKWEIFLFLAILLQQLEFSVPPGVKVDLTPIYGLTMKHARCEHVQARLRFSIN
Method in brief: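 O-Demethylation of luciferin 6' methyl ether by human CYP1A2 is monitored as luciferase luminescence. Substrate sits at Km (100uM); enzyme is 20nM. Values are scaled to 57 uM furafylline as maximal inhibition.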

[4] = NFAT Signaling Pathway (AID 444); details: Jurkat NFAT-bla M1, carbachol, beta-lactamase ratio, 5 h; at 7.69 µM (top of the series) unless noted;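 note: carbachol stimulus at about its EC50 of 1 µM final; % is set by controls: 0 for no effect and ±100 for the full control effect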
Method in brief: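 Read-out: CCF4 FRET ratio (460 nm/530 nm) after 1 h RT dye loading, used for %activity and AC50 from titration series. Cells: Jurkat NFAT-β-lactamase/M1 line, treated with compound plus 1 uM carbachol for 5 h, 37 °C.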

[5] = Stat Signaling Pathway (AID 446); details: ME-180 (cervical carcinoma) SIE beta-lactamase reporter, IL-6 stimulated, 5 h; at 7.69 µM (top of the series) unless noted;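 note: ME-180 cervical cancer cells given 40 pM IL-6 alongside compound; SIE-controlled beta-lactamase reporter measured as 460/530 nm FRET emission ratio; % is set by controls: 0 for no effect and ±100 for the full control effect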
Method in brief: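 Overnight-plated ME-180 cells bearing a STAT Inducible Element beta-lactamase reporter; 5 h co-exposure to compound and 40 pM IL-6; values normalized to 300 pM IL-6 and 125 nM JAK inhibitor controls.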

[6] = biological target: Glucocorticoid receptor (Homo sapiens) (UniProt P04150); test: GR-GFP Redistribution (AID 450;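 active = compounds whose dose series gives a full or clear partial fitted curve of increased nuclear translocation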; note: potency is the fitted concentration of half-maximal effect); details: U2OS GR-GFP nuclear translocation, laser cytometry, 2 h
Glucocorticoid receptor (Homo sapiens), sequence (P04150 whole entry, looked up, the tested form may be a part): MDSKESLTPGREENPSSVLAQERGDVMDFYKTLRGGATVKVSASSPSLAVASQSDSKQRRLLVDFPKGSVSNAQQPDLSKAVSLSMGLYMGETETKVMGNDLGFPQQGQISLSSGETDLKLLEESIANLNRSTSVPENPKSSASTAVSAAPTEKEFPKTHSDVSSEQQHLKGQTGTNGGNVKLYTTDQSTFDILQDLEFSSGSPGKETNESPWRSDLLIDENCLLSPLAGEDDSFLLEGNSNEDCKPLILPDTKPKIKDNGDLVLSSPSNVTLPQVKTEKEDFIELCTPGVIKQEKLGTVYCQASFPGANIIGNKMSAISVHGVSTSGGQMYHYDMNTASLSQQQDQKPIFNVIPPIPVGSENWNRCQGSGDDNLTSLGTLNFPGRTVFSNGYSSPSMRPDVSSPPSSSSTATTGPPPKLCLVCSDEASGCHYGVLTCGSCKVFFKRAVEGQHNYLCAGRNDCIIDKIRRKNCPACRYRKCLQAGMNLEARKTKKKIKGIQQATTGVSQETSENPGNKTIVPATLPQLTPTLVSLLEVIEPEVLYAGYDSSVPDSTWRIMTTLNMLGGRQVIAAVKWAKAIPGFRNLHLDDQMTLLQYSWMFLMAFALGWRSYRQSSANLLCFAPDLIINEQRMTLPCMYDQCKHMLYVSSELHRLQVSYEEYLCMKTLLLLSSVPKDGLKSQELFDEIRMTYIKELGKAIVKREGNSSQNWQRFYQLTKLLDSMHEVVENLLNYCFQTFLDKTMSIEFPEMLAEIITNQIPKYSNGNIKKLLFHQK

[7] = biological target: Glucocorticoid receptor (Homo sapiens) (UniProt P04150); test: GR-EFC Redistribution (AID 451; calls by dose curve; note: potency is the fitted concentration of half-maximal effect); details: CHO-K1 GR-EFC translocation, beta-gal luminescence, 2 h
Method in brief: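 Translocation of GR-ED fusion to nuclear EA restores b-gal, read by luminescence after 1 h room-temperature detection. Engineered CHO-K1 biosensor cells, 1,000/well, exposed 2 h at 37 C to titrations up to 46 uM final.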

[8] = biological target: Mitogen-activated protein kinase 10 (Mus musculus) (UniProt Q61831); test: JNK3 AlphaScreen Assay (AID 530); details: JNK3 lysate, c-Jun phosphorylation; series mostly up to 57.1 µM;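 note: kinase came from lysate of stimulated human HepG2 cells; signal reports phosphorylation of biotinylated GST-cJun 1-79 at Ser73 with 10 µM ATP; % is set by controls: 0 for no effect and ±100 for the full control effect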
Method in brief: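 qHTS titrations with 15 min compound pre-incubation before adding ATP (10 uM final). Read-out: AlphaScreen of Ser73-phosphorylated biotin-GST-cJun using HepG2 lysate JNK3 activated by IL-1β and TNFα.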

[9] = biological target: 3',5'-cyclic-AMP phosphodiesterase 4B (Homo sapiens) (UniProt Q07343); test: qHTS Assay for Inhibitors of PDE-IV (AID 607; active = well fitted activation curve with a large enough effect in the main read-out, with a control signal flat, not every such curve was filed as active; note: % of control where 0% means no effect); details: HEK293 ACTOne CNG channel cells, membrane potential fluorescence; series mostly up to 22.9 µM
3',5'-cyclic-AMP phosphodiesterase 4B (Homo sapiens), sequence (Q07343 whole entry, looked up): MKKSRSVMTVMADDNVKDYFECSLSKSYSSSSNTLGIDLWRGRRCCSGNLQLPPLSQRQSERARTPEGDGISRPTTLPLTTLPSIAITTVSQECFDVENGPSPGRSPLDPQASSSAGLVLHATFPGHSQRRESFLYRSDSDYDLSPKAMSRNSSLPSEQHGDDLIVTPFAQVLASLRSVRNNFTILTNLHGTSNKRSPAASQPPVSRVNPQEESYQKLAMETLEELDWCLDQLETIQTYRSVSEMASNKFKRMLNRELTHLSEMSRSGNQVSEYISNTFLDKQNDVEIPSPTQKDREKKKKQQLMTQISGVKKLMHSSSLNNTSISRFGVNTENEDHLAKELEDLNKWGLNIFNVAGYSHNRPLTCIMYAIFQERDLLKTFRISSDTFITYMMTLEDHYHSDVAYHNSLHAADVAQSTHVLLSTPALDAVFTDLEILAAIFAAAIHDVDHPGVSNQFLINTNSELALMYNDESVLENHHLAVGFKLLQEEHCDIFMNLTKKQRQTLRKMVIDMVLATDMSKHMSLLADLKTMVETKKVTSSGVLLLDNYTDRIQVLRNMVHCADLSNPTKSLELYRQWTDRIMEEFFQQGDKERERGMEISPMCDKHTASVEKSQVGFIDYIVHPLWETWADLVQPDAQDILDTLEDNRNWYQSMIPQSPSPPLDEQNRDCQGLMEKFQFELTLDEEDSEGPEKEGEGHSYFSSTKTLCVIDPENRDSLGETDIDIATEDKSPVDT
Method in brief: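 Live HEK293 cells with a modified cyclic nucleotide-gated (CNG) channel report intracellular cAMP via membrane-potential dye fluorescence (ex 535/em 590 nm). Endogenous PDE-IV was targeted. Compounds were tested at up to 22.9 uM final; RO 20-1724 100 uM served as control.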

Compound	Potency [1] [µM]	activity change, negative = inhibition [2] [%]	Potency [3]	activity change, negative = inhibition [4] [%]	activity, negative = inhibition [5] [%]	Potency [6] [µM]	Potency [7] [µM]	activity change, negative = inhibition [8]	outcome [9]	activity change, negative = inhibition [3]
CN(CCC(=O)O)C1=Nc2ccc(Cl)cc2C(c2ccccc2)=[N+]([O-])C1	> 11.4	-5.9	0.0631 µM (active)	13.9	1.77	> 46	> 9.22	1.43% [at 11.4 µM]	inactive	
O=C(O)CN1C(=O)CN=C(c2ccccn2)c2cc(Cl)ccc21	> 11.4	0.0967	1.26 µM (active)	-1.6	6.14	> 46	> 9.22	3.65% [at 11.4 µM]	inactive	
c1ccc(CCN2CCOCC2)nc1	> 11.4	-2.6		11.7	4.66	> 46	> 9.22	1.44% [at 11.4 µM]	inactive	-3% [at 2.29 µM]
O=[As](O)(O)c1ccc(N=Nc2ccc([As](=O)(O)O)cc2)cc1	> 11.4	2.76	inactive	2.59	4.67	> 46	> 9.22	2.69% [at 11.4 µM]	inactive	
c1ccc(C[N+]23CN4CN(CN(C4)C2)C3)cc1	> 11.4	0.854		6.01	6.74	> 46	> 9.22	-2.9% [at 11.4 µM]	inactive	-10.1% [at 2.29 µM]
N[C@@H](Cc1ccccc1)P(=O)(O)O	> 11.4	-2.48	inactive	12.4	-2.79	> 46	> 9.22	3.3% [at 11.4 µM]	inactive	
Nc1nnnn1CCO	> 11.4	7.2	6.31 µM (active)	8	12	> 46	> 9.22	3.27% [at 11.4 µM]	inactive	
O=C(O)[C@@H](Br)[C@H](Br)C(=O)O	> 11.4	-8.85	inactive	12.2	3.93	> 46	> 9.22	-1.13% [at 11.4 µM]	inactive	
N[C@@H](CP(=O)(O)O)C(=O)O	> 11.4	0.329	inactive	2.91	2.68	> 46	> 9.22	5.7% [at 11.4 µM]	inactive	
CC(C)C(=O)CP(=O)(O)O	> 11.4	10.1	inactive	7.02	5.14	> 46	> 9.22	3.33% [at 11.4 µM]	inactive	
CC(=O)OC1=CC2=CC[C@H]3[C@H]4CCC(=O)[C@@]4(C)CC(=O)[C@]3(S)[C@]2(C)CC1	> 11.4	-0.915		2.48	-7.63	> 46	> 9.22	-3.16% [at 11.4 µM]	inactive	-9.4% [at 2.29 µM]
Nc1nc(N)c(Cn2ccnc2)c(=O)[nH]1	> 11.4	-1.23	inactive	17.6	7.55	> 46	> 9.22	2.41% [at 11.4 µM]	inactive	
N[C@H](Cc1ccccc1)c1nn[nH]n1	> 11.4	11.1	10 µM (active)	1.74	-5.07	> 46	> 9.22	5.89% [at 11.4 µM]	inactive	
O=C(NCP(=O)(O)O)c1cccnc1	> 11.4	23.1	inactive	5.87	4.58	> 46	> 9.22	0.703% [at 11.4 µM]	inactive	
O=C(O)[C@@H](O)[C@@H](O)[C@@H]1[O][Sb][O][C@@H]1CO	> 11.4	4.54		5.74	1.94	> 46	> 9.22	1.63% [at 11.4 µM]	inactive	-5.1% [at 2.29 µM]
CS(=N)(=O)CC[C@H](N)P(=O)(O)O (stereo partly drawn)	> 11.4	-0.909	inactive	-0.082	2.22	> 46	> 9.22	-2.65% [at 11.4 µM]	inactive	
CC(C)[C@]1(O)[C@@H](OC(=O)c2ccc[nH]2)[C@]2(O)[C@@]3(C)C[C@@]4(O)O[C@@]5([C@H](O)[C@@H](C)CC[C@]35O)[C@]2(O)[C@]41C	> 11.4	3.13		3.93	-4.77	> 46	> 9.22	0.163% [at 11.4 µM]	inactive	-17.2% [at 2.29 µM]
C[C@]1(O)CC[C@H]2[C@@H]3[C@@H](O)CC4=CC(=O)CC[C@@]4(C)[C@H]3CC[C@]21C	> 11.4	1.55		6.38	-1.92	> 46	> 9.22	-3.1% [at 11.4 µM]	inactive	1.4% [at 2.29 µM]
CC(C)CCC1(CCN)C(=O)NC(=O)NC1=O	> 11.4	5.02	inactive	4.97	1.34	> 46	> 9.22	-0.876% [at 11.4 µM]	inactive	
NC[C@@H](O)CSP(=O)(O)O	> 11.4	-1.23	inactive	-18.7	2.46	> 46	> 9.22	-5.07% [at 11.4 µM]	inactive	
NCCCN1CCN(c2ccccc2)CC1	> 11.4	2.17	inactive	-2.83	5.73	> 46	> 9.22	-2.39% [at 11.4 µM]	inactive	
[N-]=[N+]=NCC(=O)c1c[nH]c(=O)[nH]c1=O	> 11.4	12.2		5.05	1.86	> 46	> 9.22	0.476% [at 11.4 µM]	inactive	0.1% [at 2.29 µM]
O[C@H](CN1CC1)[C@@H](O)CN1CC1	> 11.4	10.5	inactive	-21.2	2.88	> 46	> 9.22	2.9% [at 11.4 µM]	inactive	
CC(C)(C)C(=O)CP(=O)(O)O	> 11.4	11.4	inactive	-0.88	-5.75	> 46	> 9.22	5.32% [at 11.4 µM]	inactive	
COc1cc(CCN)c(OC)c(OC)c1	> 11.4	7.8	3.16 µM (active)	-9.45	-3.83	> 46	> 9.22	4.46% [at 11.4 µM]	inactive	
Cc1ncc([N+](=O)[O-])n1CCN=[N+]=[N-]	> 11.4	3.02	inactive	5.75	-11.7	> 46	> 9.22	2.72% [at 11.4 µM]	inactive	
Nc1nc(N)c(N=Nc2ccc([As](=O)(O)O)cc2)c(=O)[nH]1	> 11.4	6.48		5.43	0.893	> 46	> 9.22	5.04% [at 11.4 µM]	inactive	-14.9% [at 2.29 µM]
